{"source": "PubChem BioAssay AID540333", "about": "(Southern Research Specialized Biocontainment Screening …, 2011)", "note": "Among all 10,000 compounds or so, about 320 (3.2%) were called active. Rule as the data show it: active = CPE inhibition mostly above about 9.1% (no sharp cut-off); inactive = mostly below about 7.2%. Only a selection was taken, and actives are over-represented in it overall."}
{"assay": "antivirals protecting cells from dengue CPE – CPE readout, HTS (AID 540333)", "conditions": "Dengue virus CPE inhibition in host cells, at 20 µM; stronger effect = higher value"}
{"smiles": "COc1cccc(-c2ncc3ccccc3c2COC(=O)c2ccc(C(C)(C)C)cc2)c1", "CPE inhibition": "15.2% (active)"}
{"smiles": "CCc1ccc(OCC2c3cc(OC)c(OC)cc3CCN2C(=S)NCCOC)cc1", "note": "(stereo not drawn)", "CPE inhibition": "17.3% (active)"}
{"smiles": "CCOC(=O)CC1C(=O)NCCN1C(=S)Nc1ccccc1", "note": "(stereo not drawn)", "CPE inhibition": "0.585% (inactive)"}
{"smiles": "COc1ccc(CN2C[C@H](Cc3ccccc3)[C@@H](CC(=O)Nc3ccccc3)C2=O)cc1", "CPE inhibition": "13.5% (active)"}
{"smiles": "COc1ccc(NC(=O)C(c2cc3c(cc2[N+](=O)[O-])OCO3)N(C)c2ccccc2)cc1", "note": "(stereo not drawn)", "CPE inhibition": "1.73% (inactive)"}
{"smiles": "O=C(C[n+]1cc(-c2ccc(F)cc2)n2c1CCC2)Nc1nc(-c2ccccc2)cs1", "CPE inhibition": "0.55% (inactive)"}
{"smiles": "CCc1nc(C#N)c(N2CCOCC2)o1", "CPE inhibition": "0.655% (inactive)"}
{"smiles": "CCOc1cccc(/C=N/NC(=S)Nc2cc(S(=O)(=O)N3CCOCC3)ccc2N2CCOCC2)c1O", "CPE inhibition": "inactive"}
{"smiles": "COc1ccc([C@H]2CC(=O)C=C(/C=C/c3ccccc3)C2)cc1OC", "CPE inhibition": "0.185% (inactive)"}
{"smiles": "COc1cc(C(=O)Nc2nc(-c3cc(C)ccc3C)c(C)s2)ccc1OCC(=O)Nc1ccc(F)cc1", "CPE inhibition": "14.4% (active)"}
{"smiles": "COC(=O)c1ccc(NC(=O)CSC2=NCCN2)cc1", "CPE inhibition": "0.235% (inactive)"}
{"smiles": "CC(=O)c1ccc(NC(=O)c2cc(Cl)sc2Cl)cc1", "CPE inhibition": "0.185% (inactive)"}
{"smiles": "COCCNC(=O)CCCC(=O)NCCOC", "CPE inhibition": "inactive"}
{"smiles": "O=S(=O)(c1ccc2ccccc2c1)N1CCN(C(=S)Nc2ccc(F)cc2)CC1", "CPE inhibition": "26.1% (active)"}
{"smiles": "C/C(=N\\NC(=O)CN(c1ccccc1Br)S(C)(=O)=O)c1ccc2c(c1)OCCO2", "CPE inhibition": "0.855% (inactive)"}
{"smiles": "CC(=O)c1cccc(NC(=O)CCCOc2ccc(C)cc2)c1", "CPE inhibition": "inactive"}
{"smiles": "COc1ccc(CNC(=O)COC(=O)C2CCC(C(C)(C)C)CC2)cc1", "note": "(stereo not drawn)", "CPE inhibition": "24.9% (active)"}
{"smiles": "O=C(CSc1ccc(Cl)cc1)Nc1ccc(-c2nc3ccccc3[nH]2)cc1", "CPE inhibition": "1% (inactive)"}
{"smiles": "CCC(=O)OC1(C)C(=O)C=C2C=C(CCCC(=O)OC)OC=C2C1=O", "note": "(stereo not drawn)", "CPE inhibition": "inactive"}
{"smiles": "Cc1cc(C)cc(-n2c(SCC(=O)Nc3cccc(S(=O)(=O)NC4=NCCCCC4)c3)nc3ccccc3c2=O)c1", "CPE inhibition": "0.54% (inactive)"}
{"smiles": "CCOC(=O)c1c(NC(=O)C2=C(C)NC(=S)NC2c2ccc(F)cc2F)sc(C)c1C", "note": "(stereo not drawn)", "CPE inhibition": "32.4% (active)"}
{"smiles": "C/C(=N\\NC(=O)CNc1cccc(C(F)(F)F)c1)c1ccc(Br)cc1", "CPE inhibition": "3.77% (inactive)"}
{"smiles": "CC(C)(C)OC(=O)CNC(=O)c1[nH]cnc1C(=O)NC1CCN(C(=O)OC(C)(C)C)CC1", "CPE inhibition": "inactive"}
{"smiles": "CC(=O)NC(Cc1ccccc1)C(=O)OCC(=O)c1ccc(Br)cc1", "note": "(stereo not drawn)", "CPE inhibition": "inactive"}
{"smiles": "COc1cc(/C=C2/C(=O)NN(c3cccc(C)c3)C2=O)ccc1OC(=O)c1ccco1", "CPE inhibition": "8.68% (inactive)"}
{"smiles": "S=C(c1ccc(-c2ccccc2Cl)o1)N1CCCCC1", "CPE inhibition": "2.92% (inactive)"}
{"smiles": "C=CCNC(=O)C12CCC(C)(C(=O)C1Br)C2(C)C", "note": "(stereo not drawn)", "CPE inhibition": "0.36% (inactive)"}
{"smiles": "COc1ccc(C2=NN(C(=O)CSc3nc4ccccc4s3)C(c3ccc(OC)cc3)C2)cc1", "note": "(stereo not drawn)", "CPE inhibition": "2.96% (inactive)"}
{"smiles": "CCOc1ccc(/C=C/C(=O)Nc2ccccc2C(F)(F)F)cc1", "CPE inhibition": "inactive"}
{"smiles": "CCOC(=O)c1ccc(-c2ccc(C3Nc4ccccc4C(=O)N3O)o2)cc1", "note": "(stereo not drawn)", "CPE inhibition": "0.8% (inactive)"}
{"smiles": "COC(=O)Nc1nnc(/C=C/c2ccc(OC)cc2)s1", "CPE inhibition": "6.99% (inactive)"}
{"smiles": "COc1ccccc1-n1cc(-c2ccc(Cl)cc2)[nH]c1=O", "CPE inhibition": "0.275% (inactive)"}
{"smiles": "CCN(C(=O)COC(=O)c1cc(NS(=O)(=O)c2ccc(Cl)c([N+](=O)[O-])c2)ccc1O)C1CCCCC1", "CPE inhibition": "17.4% (active)"}
{"smiles": "Nc1c(C(=O)c2ccc(Cl)cc2)sc2nc3c(cc12)CCC3", "CPE inhibition": "7.59% (inactive)"}
{"smiles": "CC1(OC(=O)C2CCCC2)C(=O)C=C2C=C3CCCCN3C=C2C1=O", "note": "(stereo not drawn)", "CPE inhibition": "inactive"}
{"smiles": "S=C(NCCc1ccccc1)Nc1ccc(Br)cc1", "CPE inhibition": "3.17% (inactive)"}
{"smiles": "Cc1cccc(N2C(=O)C(Cc3ccccc3)NC2=S)c1", "note": "(stereo not drawn)", "CPE inhibition": "inactive"}
{"smiles": "CCCn1c(C(C)Nc2nc(-c3ccc(Cl)c([N+](=O)[O-])c3)cs2)nc2ccccc21", "note": "(stereo not drawn)", "CPE inhibition": "29.9% (active)"}
{"smiles": "CCCCCCCCNC(=O)/C(C#N)=C/c1ccc(SC)cc1", "CPE inhibition": "0.185% (inactive)"}
{"smiles": "Cc1cccn2c(=O)c(/C=C(\\C#N)C(=O)NC3CCS(=O)(=O)C3)c(N3CCC(C(N)=O)CC3)nc12", "note": "(stereo not drawn)", "CPE inhibition": "0.15% (inactive)"}
{"smiles": "O=C(Nc1cccc(-c2cn3ccccc3n2)c1)c1cccs1", "CPE inhibition": "0.18% (inactive)"}
{"smiles": "CCOC(=O)C1=C(O)/C(=C/c2ccc(OCC(=O)O)c(OCC)c2)SC1=Nc1ccc(OC)cc1", "CPE inhibition": "0.63% (inactive)"}
{"smiles": "Cc1ccc(S(=O)(=O)Nc2cc(=O)[nH]c(SCc3ccccc3Cl)n2)cc1", "CPE inhibition": "inactive"}
{"smiles": "C=CCc1ccc(OCCOc2cccc3cccnc23)c(OC)c1", "CPE inhibition": "1.16% (inactive)"}
{"smiles": "O=C(CN1CCN(c2ccccc2)CC1)Nc1ccccc1Sc1ccccc1", "CPE inhibition": "15.7% (active)"}
{"smiles": "CC(C)Sc1nnc(CNC(=O)C23CC4CC(CC(C4)C2)C3)n1Cc1ccccc1", "CPE inhibition": "14.9% (active)"}
{"smiles": "COC(=O)c1c(NC(=O)CN(c2ccccc2)S(C)(=O)=O)sc2c1CCCC2", "CPE inhibition": "18% (active)"}
{"smiles": "COc1cc(/C=C2\\SC(N)=NC2=O)ccc1OCC(=O)Nc1ccc(C)cc1", "CPE inhibition": "1.51% (inactive)"}
{"smiles": "CCOc1ccc(S(=O)(=O)N2CCN(C(=S)NCc3ccco3)CC2)cc1", "CPE inhibition": "0.65% (inactive)"}
{"smiles": "Cc1ccnc(NC(=S)NC(=O)c2cncc(Br)c2)c1", "CPE inhibition": "0.165% (inactive)"}
{"smiles": "O=S(=O)(NCCC(c1ccc(F)cc1)c1ccco1)c1ccccc1", "note": "(stereo not drawn)", "CPE inhibition": "14.2% (active)"}
{"smiles": "COc1ccc2c(c1)OC[C@H]1[C@H]2N2C(=O)CN(Cc3ccc(F)cc3)C(=O)[C@@]2(C)[C@H]1c1ccccc1", "CPE inhibition": "12.2% (active)"}
{"smiles": "O=C(CSc1nc2ccccc2s1)Nc1ccc(Cl)c(S(=O)(=O)N2CCOCC2)c1", "CPE inhibition": "0.03% (inactive)"}
{"smiles": "Cc1ccc(S(=O)(=O)NCCC(=O)Nc2ccc(C)c(Cl)c2)cc1C", "CPE inhibition": "12.8% (active)"}
{"smiles": "CCOC(=O)CN1C(=O)N[C@@H](c2ccco2)C(C(C)=O)=C1C", "CPE inhibition": "1.53% (inactive)"}
{"smiles": "CSc1n[nH]c2nc3c(c(=O)n12)C1(CCCC1)Cc1ccccc1-3", "CPE inhibition": "inactive"}
{"smiles": "Cc1ccc(/C=C/C(=O)OCC(=O)Nc2ccccc2Sc2ccccc2)cc1", "CPE inhibition": "inactive"}
{"smiles": "Cc1cc(C)nc(NS(=O)(=O)c2ccc(NC(=O)C3(c4ccccc4)CCCC3)cc2)n1", "CPE inhibition": "inactive"}
{"smiles": "Cc1cc(C(=O)COc2ccc(C#N)cc2)c(C)n1-c1ccc2c(c1)OCO2", "CPE inhibition": "9.11% (inactive)"}
{"smiles": "Cc1ccc(-c2cc3c(n2-c2ccc(C(=O)O)cc2)CCCC3=O)cc1", "CPE inhibition": "inactive"}
{"smiles": "COc1ccc(N(C(=O)C2COc3ccccc3O2)C(C(=O)NC2CCCCC2)c2ccccc2)cc1OC", "note": "(stereo not drawn)", "CPE inhibition": "4.27% (inactive)"}
{"smiles": "COc1cccc(/C=C(/C#N)c2ccc(F)cc2)c1OCc1cccc(C(=O)O)c1", "CPE inhibition": "inactive"}
{"smiles": "CC(=O)N1N=C(c2ccc(Br)cc2)OC1(C)CC(=O)Nc1ccccc1", "note": "(stereo not drawn)", "CPE inhibition": "4.7% (inactive)"}
{"smiles": "O=C(OC(c1ccccc1)c1nccc2ccccc12)c1cc([N+](=O)[O-])cc([N+](=O)[O-])c1", "note": "(stereo not drawn)", "CPE inhibition": "0.39% (inactive)"}
{"smiles": "COc1ccccc1C(NC(=O)C1CCCCC1)c1c(O)ccc2ccccc12", "note": "(stereo not drawn)", "CPE inhibition": "0.755% (inactive)"}
{"smiles": "C[C@]1(C(=O)NCCc2c[nH]c3ccccc23)C=C[C@@H](Cc2ccccc2)N1C(=O)c1ccccc1", "CPE inhibition": "19.4% (active)"}
{"smiles": "CCOC(=O)C(=CNc1cc(C)ccn1)C(=O)OCC", "CPE inhibition": "inactive"}
{"smiles": "CCn1c(-c2c(Cl)c(C)nn2C)n[nH]c1=S", "CPE inhibition": "inactive"}
{"smiles": "CN(CC(=O)Nc1ccc(Cl)c(Cl)c1)C(=O)/C=C/c1ccc(F)cc1", "CPE inhibition": "0.95% (inactive)"}
{"smiles": "CC(=O)c1ccc(N2Cc3ccccc3/C2=N\\C(=O)Nc2ccccc2)cc1", "CPE inhibition": "1.88% (inactive)"}
{"smiles": "Fc1cccc2sc(Nc3nc4ccccc4s3)nc12", "CPE inhibition": "0.65% (inactive)"}
{"smiles": "CCOc1ccc(-c2cn(-c3cccc(SC)c3)c(=O)[nH]2)cc1", "CPE inhibition": "0.42% (inactive)"}
{"smiles": "Cc1ccc(NC(=O)CSc2nnc(CNC(=O)C34CC5CC(CC(C5)C3)C4)n2-c2ccc(F)cc2)cc1", "CPE inhibition": "5.74% (inactive)"}
{"smiles": "CN(Cc1cccc(Cl)c1Cl)C(=O)c1ccc(NC(=O)CC#N)cc1", "CPE inhibition": "inactive"}
{"smiles": "CC1CCCC(NC(=O)COC(=O)c2cccc(NS(=O)(=O)/C=C/c3ccccc3)c2)C1C", "note": "(stereo not drawn)", "CPE inhibition": "inactive"}
{"smiles": "CCC1Nc2ncnc(N3CCOCC3)c2N(Cc2ccc(Br)cc2)C1=O", "note": "(stereo not drawn)", "CPE inhibition": "inactive"}
{"smiles": "COc1ccc(NC(=O)CN2C(=O)C(c3ccccc3)=NC23CCCCCC3)cc1OC", "CPE inhibition": "0.935% (inactive)"}
{"smiles": "O=C(C[n+]1cc(-c2ccccc2)n2c1CCC2)Nc1nc(-c2ccc(F)cc2)cs1", "CPE inhibition": "17% (active)"}
{"smiles": "CN(C)c1ccc(-c2nc3ccccn3c2/N=C/c2ccc(Br)cc2)cc1", "CPE inhibition": "14.2% (active)"}
{"smiles": "Cc1cccc(/C=N/Nc2cc(N3CCOCC3)nc(N3CCOCC3)n2)c1", "CPE inhibition": "inactive"}
{"smiles": "Cc1ccc(NC2=C(Cl)C(=O)OC2OC(=O)c2ccco2)cc1C", "note": "(stereo not drawn)", "CPE inhibition": "14% (active)"}
{"smiles": "COc1ccc(CCN=C(N)NS(=O)(=O)c2ccc3ccccc3c2)cc1", "CPE inhibition": "inactive"}
{"smiles": "O=C1CN(C(=O)CSc2nnc3ccccn23)c2ccccc2N1", "CPE inhibition": "0.845% (inactive)"}
{"smiles": "CNC(=O)CSc1nnc(SCCC(=O)O)s1", "CPE inhibition": "0.415% (inactive)"}
{"smiles": "CC(=O)N1c2ccccc2[C@H](C)[C@H]1C", "CPE inhibition": "inactive"}
{"smiles": "CCCCC1=CC2=CC(=O)C(C)(OC(=O)CC)C(=O)C2=CN1C1CCCC1", "note": "(stereo not drawn)", "CPE inhibition": "20.9% (active)"}
{"smiles": "CCOC(=O)c1c(NC(=O)CSC(=S)N2CCOCC2)sc(C)c1C", "CPE inhibition": "0.065% (inactive)"}
{"smiles": "CCOC(=O)c1ccc(-n2c(C)ccc2C)cc1", "CPE inhibition": "0.33% (inactive)"}
